Laboratory results: PubChem BioAssay (NCI)
Compounds without any hit were thinned out: in the full panel of roughly 83,000, 20% have a hit.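 Testing used 96-well plates and a 48-hour single-concentration exposure. Example: -40 means 40% of the starting cells died.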 Calls of active or inactive are those of the source. Rule for the calls: active = growth percent below 10; inactive = the rest.

What was measured:
Test in all cases: NCI-60 one-dose screen, 48 h (100 = growth as untreated, 0 = no growth, -100 = all killed)
Details in all cases: 10 µM unless noted
SK-MEL-2 melanoma = tested on: SK-MEL-2 melanoma
EKVX NSCLC = tested on: EKVX NSCLC
SN12C renal = tested on: SN12C renal
UO-31 renal = tested on: UO-31 renal
TK-10 renal = tested on: TK-10 renal
ACHN renal = tested on: ACHN renal
CAKI-1 renal = tested on: CAKI-1 renal
A498 renal = tested on: A498 renal
CCRF-CEM leukemia = tested on: CCRF-CEM leukemia
MOLT-4 leukemia = tested on: MOLT-4 leukemia
SR leukemia = tested on: SR leukemia
RPMI-8226 leukemia = tested on: RPMI-8226 leukemia
OVCAR-8 ovarian = tested on: OVCAR-8 ovarian
OVCAR-5 ovarian = tested on: OVCAR-5 ovarian
OVCAR-4 ovarian = tested on: OVCAR-4 ovarian
SK-OV-3 ovarian = tested on: SK-OV-3 ovarian
IGROV1 ovarian = tested on: IGROV1 ovarian
OVCAR-3 ovarian = tested on: OVCAR-3 ovarian
HS 578T breast = tested on: HS 578T breast
NCI/ADR-RES ovarian = tested on: NCI/ADR-RES ovarian

Measured: growth

CCOC(=O)C(=CNc1cnc(Nc2ccc(N3CCOCC3)cc2)nc1Oc1ccc(OC)cc1)C(=O)OCC
active: TK-10 renal -26% | OVCAR-4 ovarian -43.1% | OVCAR-3 ovarian -9.17%
inactive: SK-MEL-2 melanoma 91.8% | EKVX NSCLC 87.1% | SN12C renal 26.6% | UO-31 renal 11.3% | ACHN renal 19% | CAKI-1 renal 25.1% | A498 renal 42.1% | CCRF-CEM leukemia 37.7% | MOLT-4 leukemia 60.5% | SR leukemia 31.6% | RPMI-8226 leukemia 42.2% | OVCAR-8 ovarian 43.1% | OVCAR-5 ovarian 71.5% | SK-OV-3 ovarian 55.5% | IGROV1 ovarian 26.8% | HS 578T breast 35% | NCI/ADR-RES ovarian 54.4%

Cc1ccc(C=C2C(=O)NC(=O)NC2=O)cc1
inactive: SK-MEL-2 melanoma 104% | EKVX NSCLC 101% | SN12C renal 99.2% | UO-31 renal 89.9% | TK-10 renal 97.8% | ACHN renal 110% | CAKI-1 renal 100% | A498 renal 105% | CCRF-CEM leukemia 103% | MOLT-4 leukemia 95.1% | SR leukemia 96.9% | RPMI-8226 leukemia 103% | OVCAR-8 ovarian 100% | OVCAR-5 ovarian 107% | OVCAR-4 ovarian 110% | SK-OV-3 ovarian 105% | IGROV1 ovarian 104% | OVCAR-3 ovarian 105% | HS 578T breast 105% | NCI/ADR-RES ovarian 102%

O=S(=O)(Nc1cc(Sc2cccc3cccnc23)c(O)c2ccccc12)c1ccccc1
active: CCRF-CEM leukemia 4.22% | MOLT-4 leukemia -7.99% | SR leukemia 5.4% | RPMI-8226 leukemia -4.98% | OVCAR-8 ovarian 9.56% | OVCAR-4 ovarian -100% | OVCAR-3 ovarian -81.2% | NCI/ADR-RES ovarian 8.88%
inactive: SK-MEL-2 melanoma 13.4% | EKVX NSCLC 36.4% | SN12C renal 29.6% | UO-31 renal 23.7% | TK-10 renal 23.4% | ACHN renal 16.9% | CAKI-1 renal 25.9% | A498 renal 70.4% | OVCAR-5 ovarian 47.1% | SK-OV-3 ovarian 52.1% | IGROV1 ovarian 10.4% | HS 578T breast 40.3%

Cc1cccc(-c2nc(Nc3ccc4ncsc4c3)c3ccccc3n2)n1
inactive: SK-MEL-2 melanoma 83.8% | EKVX NSCLC 79.1% | SN12C renal 92% | UO-31 renal 69.1% | TK-10 renal 87.2% | ACHN renal 91.9% | CAKI-1 renal 105% | A498 renal 83.6% | CCRF-CEM leukemia 37.5% | MOLT-4 leukemia 64.2% | SR leukemia 69.2% | RPMI-8226 leukemia 30.6% | OVCAR-8 ovarian 53.4% | OVCAR-5 ovarian 97.7% | OVCAR-4 ovarian 30.7% | SK-OV-3 ovarian 113% | IGROV1 ovarian 16.6% | OVCAR-3 ovarian 10.1% | NCI/ADR-RES ovarian 86.9%

COC(=O)c1ccc(NC(=O)Nc2ccc(C(=O)OC)cc2)cc1
inactive: SK-MEL-2 melanoma 88% | EKVX NSCLC 118% | SN12C renal 78.9% | UO-31 renal 96.9% | TK-10 renal 101% | ACHN renal 104% | CAKI-1 renal 124% | A498 renal 81.3% | CCRF-CEM leukemia 90.8% | MOLT-4 leukemia 79.9% | SR leukemia 78.9% | RPMI-8226 leukemia 89.9% | OVCAR-8 ovarian 104% | OVCAR-5 ovarian 102% | OVCAR-4 ovarian 113% | SK-OV-3 ovarian 99.3% | IGROV1 ovarian 106% | OVCAR-3 ovarian 113% | HS 578T breast 92.8% | NCI/ADR-RES ovarian 108%

C=C(CNCCO)[C@@H]1CC[C@]2(CO)CC[C@]3(C)[C@H](CC[C@@H]4[C@@]5(C)CCC(N)C(C)(C)[C@@H]5CC[C@]43C)[C@@H]12 (stereo partly drawn)
inactive: EKVX NSCLC 72% | SN12C renal 71.7% | UO-31 renal 81.7% | TK-10 renal 68.9% | ACHN renal 97.5% | CAKI-1 renal 54.1% | A498 renal 81.7% | OVCAR-8 ovarian 36.8% | OVCAR-5 ovarian 81.6% | OVCAR-4 ovarian 64.6% | SK-OV-3 ovarian 95.2% | IGROV1 ovarian 65.3% | OVCAR-3 ovarian 69.4% | HS 578T breast 51% | NCI/ADR-RES ovarian 94.8%
active: SK-MEL-2 melanoma -29.2% | CCRF-CEM leukemia 1.11% | MOLT-4 leukemia 8.81% | SR leukemia -23.1% | RPMI-8226 leukemia -35.3%

CC/C=C\C[C@H](O)C/C=C1/C(=O)C=C[C@@H]1C/C=C\CCCC(=O)O
active: CCRF-CEM leukemia 4.11% | MOLT-4 leukemia 5.7%
inactive: SK-MEL-2 melanoma 62.2% | EKVX NSCLC 105% | SN12C renal 46.2% | UO-31 renal 74.3% | TK-10 renal 103% | ACHN renal 84.5% | CAKI-1 renal 83.9% | A498 renal 90.9% | SR leukemia 10.3% | RPMI-8226 leukemia 10.1% | OVCAR-8 ovarian 20% | OVCAR-5 ovarian 128% | OVCAR-4 ovarian 74.8% | SK-OV-3 ovarian 116% | IGROV1 ovarian 99.2% | OVCAR-3 ovarian 14.8% | NCI/ADR-RES ovarian 78.3%

Cc1ccc(-c2csc(NC(=O)c3ccccc3CN3C(=O)c4ccccc4C3=O)n2)cc1
inactive: SK-MEL-2 melanoma 97.3% | EKVX NSCLC 93.6% | SN12C renal 94.5% | UO-31 renal 85.9% | TK-10 renal 94.4% | ACHN renal 108% | CAKI-1 renal 86.6% | A498 renal 99.8% | CCRF-CEM leukemia 102% | MOLT-4 leukemia 93.4% | SR leukemia 103% | RPMI-8226 leukemia 94.8% | OVCAR-8 ovarian 93.5% | OVCAR-5 ovarian 90.8% | OVCAR-4 ovarian 111% | SK-OV-3 ovarian 97.5% | IGROV1 ovarian 96.5% | OVCAR-3 ovarian 103% | HS 578T breast 98.8% | NCI/ADR-RES ovarian 82.3%

COc1cc(NC(=O)c2cncnc2Nc2ccc3c(ccn3Cc3ccccn3)c2)cc(OC)c1
inactive: SK-MEL-2 melanoma 45% | EKVX NSCLC 68.4% | SN12C renal 56.2% | UO-31 renal 46% | TK-10 renal 73.3% | ACHN renal 66.5% | CAKI-1 renal 44.2% | CCRF-CEM leukemia 22.3% | MOLT-4 leukemia 24.9% | SR leukemia 12.9% | RPMI-8226 leukemia 43.5% | OVCAR-8 ovarian 65.8% | OVCAR-5 ovarian 76.6% | OVCAR-4 ovarian 78.4% | SK-OV-3 ovarian 57.9% | IGROV1 ovarian 45.4% | HS 578T breast 35.2% | NCI/ADR-RES ovarian 35%
active: A498 renal -12.5% | OVCAR-3 ovarian 9.55%

CCOc1c(OC)cc2c(c1O)C(=O)N[C@@H]1[C@@H](O)[C@@H](O)[C@H](O)C[C@@H]21
inactive: SK-MEL-2 melanoma 106% | EKVX NSCLC 98% | SN12C renal 104% | UO-31 renal 92.9% | TK-10 renal 93.9% | ACHN renal 103% | CAKI-1 renal 91.3% | A498 renal 99.5% | CCRF-CEM leukemia 103% | MOLT-4 leukemia 92.4% | SR leukemia 89.2% | RPMI-8226 leukemia 103% | OVCAR-8 ovarian 101% | OVCAR-5 ovarian 98.7% | OVCAR-4 ovarian 107% | SK-OV-3 ovarian 98.1% | IGROV1 ovarian 102% | HS 578T breast 100% | NCI/ADR-RES ovarian 110%

Cc1ccc(CNc2c3ccccc3nc3ccccc23)cc1
active: A498 renal 7.64% | MOLT-4 leukemia 4.29% | SR leukemia -0.81% | RPMI-8226 leukemia -11%
inactive: SK-MEL-2 melanoma 42.7% | EKVX NSCLC 37.9% | SN12C renal 24.9% | UO-31 renal 12% | TK-10 renal 35.8% | ACHN renal 14% | CAKI-1 renal 18.6% | CCRF-CEM leukemia 20.9% | OVCAR-8 ovarian 21.8% | OVCAR-5 ovarian 38.1% | OVCAR-4 ovarian 24.5% | SK-OV-3 ovarian 46.9% | IGROV1 ovarian 19.4% | OVCAR-3 ovarian 34.1% | NCI/ADR-RES ovarian 26.1%

COc1ccc(C(=O)c2cc3c(N)c(C(=O)Nc4ccccc4)sc3nc2C)cc1
active: A498 renal -1.62% | SR leukemia 8.41% | OVCAR-3 ovarian -4.41%
inactive: SK-MEL-2 melanoma 54.8% | EKVX NSCLC 50.4% | SN12C renal 32.1% | UO-31 renal 52.3% | TK-10 renal 65.2% | ACHN renal 42.7% | CAKI-1 renal 40% | CCRF-CEM leukemia 10.4% | MOLT-4 leukemia 18.3% | RPMI-8226 leukemia 14.3% | OVCAR-8 ovarian 25.5% | OVCAR-5 ovarian 38.8% | OVCAR-4 ovarian 74.8% | SK-OV-3 ovarian 33% | HS 578T breast 10.6%

C=C1C(=O)O[C@H]2[C@H]1CC/C(Cn1cc(CCC)nn1)=C\CC[C@@]1(C)O[C@@H]21
active: UO-31 renal 0.946% | TK-10 renal -15.9% | ACHN renal -0.504% | CAKI-1 renal 5.35% | CCRF-CEM leukemia -27.4% | MOLT-4 leukemia -1.09% | SR leukemia 0.0381%
inactive: SK-MEL-2 melanoma 44.7% | EKVX NSCLC 77.4% | SN12C renal 23.1% | A498 renal 39% | RPMI-8226 leukemia 26.9% | OVCAR-8 ovarian 23.7% | OVCAR-5 ovarian 68.2% | OVCAR-4 ovarian 40.3% | SK-OV-3 ovarian 111% | IGROV1 ovarian 41% | HS 578T breast 69.1% | NCI/ADR-RES ovarian 73.1%

COc1ccc(-c2nc3c(N)c(CO)cnc3s2)cc1
active: A498 renal -19.1%
inactive: SK-MEL-2 melanoma 105% | EKVX NSCLC 48.4% | SN12C renal 108% | UO-31 renal 84.6% | TK-10 renal 91.9% | ACHN renal 93.4% | CAKI-1 renal 88.7% | CCRF-CEM leukemia 103% | MOLT-4 leukemia 91.1% | SR leukemia 93.5% | RPMI-8226 leukemia 92.9% | OVCAR-8 ovarian 103% | OVCAR-5 ovarian 80.4% | OVCAR-4 ovarian 101% | SK-OV-3 ovarian 99.9% | IGROV1 ovarian 84.7% | HS 578T breast 92.8% | NCI/ADR-RES ovarian 86.7%

O=C(N=Nc1c(O)[nH]c2ccccc12)Nc1ccc(F)cc1
inactive: SK-MEL-2 melanoma 102% | EKVX NSCLC 94.3% | SN12C renal 94.6% | UO-31 renal 72.8% | TK-10 renal 113% | ACHN renal 92.8% | CAKI-1 renal 81.5% | A498 renal 102% | CCRF-CEM leukemia 95.4% | MOLT-4 leukemia 92.5% | SR leukemia 84.2% | RPMI-8226 leukemia 91% | OVCAR-8 ovarian 96.7% | OVCAR-5 ovarian 90.4% | OVCAR-4 ovarian 103% | SK-OV-3 ovarian 80.5% | OVCAR-3 ovarian 102% | HS 578T breast 96.2%

N#CC1CCc2c(c(-c3ccc4nc(N)sc4c3)nc3ccc4[nH]ncc4c23)C1 (stereo not drawn)
active: A498 renal -3.66% | SR leukemia 9.04%
inactive: SK-MEL-2 melanoma 51.7% | EKVX NSCLC 64.8% | SN12C renal 62.5% | UO-31 renal 31.2% | TK-10 renal 41.6% | ACHN renal 29.6% | CAKI-1 renal 11.3% | CCRF-CEM leukemia 42.6% | MOLT-4 leukemia 17.2% | RPMI-8226 leukemia 43.4% | OVCAR-8 ovarian 46.4% | OVCAR-5 ovarian 65.5% | OVCAR-4 ovarian 64.9% | SK-OV-3 ovarian 33.7% | IGROV1 ovarian 53.2% | HS 578T breast 30.9%
